Compound activity as filed in PubChem BioAssay.
Gal4-VP16 FLuc – inhibits Gal4-VP16 luciferase reporter, ROR gamma counter-screen | 310,000 compounds, 3.5% hits | Potency, µM (series often up to 53.6 µM), for the others: at the top dose activity, negative = inhibition, usual class: inhibitors | Drosophila S2 Gal4-VP16 UAS-luciferase, luminescence, 20 h;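 also: Gal4-VP16 expression switched on by copper sulfate through the metallothionein promoter; nearly all actives have a fitted effect of over 50% in size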
TDP1 block – TDP1 (human) enzyme inhibition; 350,000 compounds, 0.28% hits; Q9NUW8; recombinant TDP1, AlphaScreen DNA substrate cleavage; AID 485290; Potency, µM (top dose mostly 130 µM), without a hit: top-dose activity change, negative = inhibition, usual class: inhibitors; also: nearly all actives have a fitted effect of over 40% in size
Target sequence (Q9NUW8 whole entry, looked up): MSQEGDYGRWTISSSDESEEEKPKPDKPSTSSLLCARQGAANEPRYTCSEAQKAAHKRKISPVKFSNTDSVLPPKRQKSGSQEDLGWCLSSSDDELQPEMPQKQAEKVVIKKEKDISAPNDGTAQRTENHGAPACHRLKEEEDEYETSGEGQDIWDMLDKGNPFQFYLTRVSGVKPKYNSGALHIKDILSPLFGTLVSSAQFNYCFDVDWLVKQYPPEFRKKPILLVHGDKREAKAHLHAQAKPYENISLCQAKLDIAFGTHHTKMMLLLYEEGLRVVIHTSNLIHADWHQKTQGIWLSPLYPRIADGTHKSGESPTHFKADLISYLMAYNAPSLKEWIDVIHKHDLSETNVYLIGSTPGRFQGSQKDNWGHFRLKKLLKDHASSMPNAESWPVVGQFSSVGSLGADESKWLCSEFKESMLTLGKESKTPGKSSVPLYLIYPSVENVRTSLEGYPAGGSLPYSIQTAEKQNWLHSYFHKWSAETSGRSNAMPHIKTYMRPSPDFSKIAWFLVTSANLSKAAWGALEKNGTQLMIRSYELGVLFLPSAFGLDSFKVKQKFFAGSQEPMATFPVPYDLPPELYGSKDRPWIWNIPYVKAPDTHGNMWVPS
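AlphaScreen read-out: signal falls as enzyme removes the 3' tyrosine-FITC from a 5'-biotinylated DNA oligo (15 nM, 5 min, RT). Enzyme was E. coli-made recombinant Tdp1 at 1 nM, exposed to compound for 15 min beforehand; beads 10 ug/ml, 10 min.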
DT40 TDP1 CPT – DT40-hTDP1 cell growth loss with CPT; chicken DT40 Tdp1-/-;hTDP1 cells + 20 nM CPT, ATP luminescence, 48 h; Potency, µM (highest dose often 46.2 µM), inactives show at the top dose activity change, negative = growth inhibition, most hits filed as inhibitors; 420,000 compounds, 12% hits; AID 686979; also: nearly all actives have a fitted effect of over 55% in size
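Cell growth measured by CellTiter-Glo luminescence after a minimum 48 h, 37 C compound exposure with 20 nM CPT in Tdp1-knockout DT40 cells stably expressing hTDP1, seeded 400/well; qHTS titration format.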
TDP1 cell noCPT – qHTS for Inhibitors of human tyrosyl-DNA phosphodiesterase 1 (TDP1): qHTS in cells in absence of CPT; DT40 Tdp1-/- hTDP1 cells, no CPT, ATP luminescence, 48 h; Potency, µM (highest dose often 46.2 µM), for inactives: at the highest dose activity change, negative = growth inhibition, hits mostly inhibitors; 420,000 compounds, 15% hits; also: nearly all actives have a fitted effect of over 55% in size
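Camptothecin absent (DMSO only). Human TDP1-complemented DT40 knockout cells, 400 cells/well, 37 °C for minimum 48 hr; ATP measured via CellTiter-Glo, 30 min dark incubation, luminescence.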
RORgamma inh – ROR gamma (mouse) transcription inhibition; AID 2551; 310,000 compounds, 5.4% hits; Potency, µM (highest dose often 53.6 µM), for inactives: at the top dose activity change, negative = inhibition, most hits filed as inhibitors; Drosophila S2 Gal4-RORgamma UAS-luciferase reporter, 20 h; also: nearly all actives have a fitted effect of over 60% in size
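Read-out: Photinus luciferase luminescence; inhibitors lower reporter signal. Insect Schneider cells with Gal4-ROR gamma fusion under metallothionein promoter, UAS reporter; 700 uM final copper sulfate induction, 20 hr, ambient temperature.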
The depositor's hits bear a star; ? = inconclusive; · = no result shown; [ ] = dose if it differs, or a comment. A selection: hits, their analogues and other compounds. The true share with any hit is near 19%. Calls follow the shape of the dose curve; as a rule, active = well fitted curve in the direction sought with a large enough effect; inconclusive = small, poorly fitted or top-dose-only effect, or another doubt; inactive = no such curve, though single readings can be large; an effect the other way counts as inactive or inconclusive. % is scaled to controls: 0 for no effect and ±100 for the full control effect; potency is read from the fitted curve at half-maximal effect.

SMILES	Gal4-VP16 FLuc	TDP1 block	DT40 TDP1 CPT	TDP1 cell noCPT	RORgamma inh
O=C1C(=O)c2ccccc2C(O)=C1CCCCl	?	-4.7%	5.8µM*	4.11µM*	?
COCCCNC(=O)CN(c1cc(Cl)ccc1OC)S(C)(=O)=O	-0.9%	-2.5%	11.1%	-10.1%	11.0%
CC(C)Nc1nc2c(S(=O)(=O)c3cccc(Cl)c3)nnn2c2ccsc12	·	7.7%	-29.2%	-29.2%	·
CCCCCSc1nc2c(c(=O)[nH]c(=O)n2C)n1C(C)C	-5.0%	0.0%	?	?	0.7%
O=C(NC1CCCCC1)C(c1ccnc2ccccc12)n1c(=O)c(-c2ccccc2)nc2ccccc21 (stereo unspecified)	·	·	10.3µM*	13µM*	·
CC(C)C[C@H]1CNC(=S)N1C[C@H]1CCCN1C[C@H](Cc1ccccc1)N1C[C@H](Cc2ccc(O)cc2)N(CC2CCCCCC2)C1=S	·	·	14.6µM*	13µM*	·
CC(C)c1csc(CN2CCCC(CNC(=O)c3cccc4ccccc34)C2)n1 (stereo unspecified)	0.9%	4.6%	16.4µM*	?	15.6%
O=c1c2[nH]c3ccc(F)cc3c2ncn1CCCn1ccnc1	-5.9%	2.9%	-7.5%	-16.1%	3.6%
CCOC(=O)CNC(=O)N1CCCC(Cc2ccccc2)(C(=O)OCC)C1 (stereo unspecified)	·	·	-19.9%	?	·
Cc1ccnc(NS(=O)(=O)c2ccc(NC(=O)Cc3ccc(F)cc3)cc2)n1	-2.4%	·	-2.9%	-16.5%	3.1%
COc1ccc(Nc2cc(C(=O)NCCCOC(C)C)c3ccccc3n2)c(OC)c1	2.9%	·	16.4µM*	16.4µM*	1.0%
COc1c(O[C@H]2O[C@@H](CO)[C@@H](O)[C@@H](O)[C@@H]2O)cc2c(c1OC)-c1ccc(SC)c(=O)cc1[C@H](NC(C)=O)CC2	-9.6%[17 µM]	9.1%[56.1 µM]	·	·	-3.5%[16.9 µM]
COc1cc(OC)c(-c2nnc(-c3ccc(OC)c(OC)c3OC)o2)cc1OC	-12.8%	4.1%	14.1µM*	12.6µM*	-7.4%
Cc1c(Cl)cccc1NC(=O)CC(Cc1ccccc1)C(=O)O (stereo unspecified)	2.7%	·	3.0%	-22.3%	2.7%
CCOC(=O)c1sc2nc3c(cc2c1N)COC(C)(C)C3	2.2%	-1.0%[56.1 µM]	-12.7%	-29.2%	?
Cc1cc(C)c(S(=O)(=O)NCCCn2ccnc2)c(C)c1	5.6%	1.1%	?	?	23.8%
CC(=O)NCCc1ccc(O)cc1	14.5%	·	-7.3%	-16.5%	-0.3%
CCN1CCCC1CN(Cc1cc2c(C)cc(C)cc2[nH]c1=O)C(=O)NC1CCCCC1 (stereo unspecified)	8.7%	-1.0%	23.1µM*	?	29.8%
COc1cccc(/C=C/c2cnc3ccccc3n2)c1OC	·	·	?	20µM*	·
CN1C(=O)N(C)C2C1N(C)S(=O)(=O)N2C (stereo unspecified)	-4.7%	-6.2%	8.1%	-2.7%	-10.3%
Nc1nnc(SCC(=O)Nc2cc(S(=O)(=O)N3CCOCC3)ccc2Cl)s1	-20.1%	5.3%	-1.3%	-14.2%	-2.1%
COc1ccc([N+](=O)[O-])cc1NCC(=O)Nc1cccc(S(=O)(=O)N2CCCC2)c1	·	3.7%	?	16.4µM*	·
CCCN(CCC)c1nc2ccccc2nc1C(C#N)C(=O)OC(C)COC (stereo unspecified)	1.5%	9.8%	23.1µM*	23.1µM*	8.6%
CCOc1ccccc1CNC(=O)CSc1nnc(C)c2c(C)n(-c3ccccc3)nc12	·	5.6%	?	?	·
COc1ccc(/C=C/CN2CCCC(CCC(=O)NCc3ccc(F)c(F)c3)C2)cc1 (stereo unspecified)	-4.4%	9.0%	?	16.4µM*	-12.6%
SMILES	Gal4-VP16 FLuc	TDP1 block	DT40 TDP1 CPT	TDP1 cell noCPT	RORgamma inh
Cc1ccsc1/C=N/NC(=O)c1ccc([N+](=O)[O-])cc1	4.47µM*	-3.6%	-9.1%	?	1µM*
Cc1ccc(NS(=O)(=O)c2cccc3cccnc23)c(Br)c1	0.3%	·	15.1%	-17.2%	-31.1%
CC(=O)c1cccc(NC(=O)c2ccc(S(=O)(=O)N3CCCCC3)cc2)c1	-0.8%	2.2%	23.1µM*	18.4µM*	-7.8%
Cc1ccccc1NC(=O)CSC1=Nc2ccccc2C2=NC(Cc3ccccc3)C(=O)N12 (stereo unspecified)	·	6.2%	?	?	·
O=S(=O)(NCCc1ccc(Cl)cc1)c1ccc(N2CCCCS2(=O)=O)cc1	·	8.8%	18.4µM*	23.1µM*	·
O=C(CNC(=O)c1ccc(F)cc1)OCc1cc(=O)n2nc(C3CCCCC3)sc2n1	·	0.6%	-1.7%	-0.7%	·
CCOc1ccc(NC(=O)CNC(=O)c2nn(-c3ccc(OC)cc3)c(=O)c3ccccc23)cc1	-20.7%	5.7%	-22.9%	11.6µM*	?
CCCCCCCNC(=O)C1(CC2CC(c3cccc(Br)c3)=NO2)CCN(C(=O)C2(C)CC2)CC1 (stereo unspecified)	·	0.6%	16.4µM*	16.4µM*	·
COc1ccc(-c2c(-c3cc(OC)cc(OC)c3)n(C)c3ccc(-c4ccc5c(c4)OCCO5)cc23)cc1	·	4.5%	-24.5%	?	·
C/C(Cl)=C\Cn1c(Nc2ccc(C)cc2)nc2c1c(=O)n(C)c(=O)n2C	-2.9%	2.2%	?	?	-10.8%
CCC(C)NC(=O)Cc1ccc(-c2ccccc2)cc1 (stereo unspecified)	?	2.6%	?	20.6µM*	24.8%
CCCS(=O)(=O)NCc1c(C)ncc2c1CCN(C(=O)/C=C/c1ccccc1)C2	·	·	-9.2%[9.04 µM]	-1.3%	·
CCCOc1ccc(C(=O)NCC(c2cccs2)N(C)C)cc1OC (stereo unspecified)	-1.2%	-5.7%	?	-11.1%	8.7%
COC(=O)C1=CN(c2ccc(F)cc2)C=C(C(=O)OC)C1c1ccc([N+](=O)[O-])cc1	-4.3%	7.9%	?	?	-28.6%
Cc1c(Cl)cccc1NC(=O)C(=O)NCC(c1cccnc1)N1CCN(c2ccccc2)CC1 (stereo unspecified)	·	3.9%	16.4µM*	20.6µM*	·
CC(C)c1nc(SCC(=O)Nc2nc3c(s2)CCCC3)c2ccccc2n1	?	2.8%	18.4µM*	11.2µM*	?
CC(=O)C(=Cc1ccc(O)cc1)C(C)=O	5.1%	5.7%	-7.0%	-23.1%	-16.5%
CCc1nn(CC(=O)NCc2ccccc2Cl)c(=O)c2cc3ccccc3n12	·	2.0%	?	?	·
CCOC(=O)c1c(CC(C)C)csc1NC(=O)CCl	?	-4.7%	13µM*	10.3µM*	-86.5%
CC(=O)N1CCc2c(sc(NC(=O)C3CC3)c2-c2nc3ccccc3s2)C1	-6.1%	1.0%	16.4µM*	14.6µM*	-0.8%
